# Shiga toxin inh – inhibitors of Shiga toxin in Vero cells; AID 2315; 290,000 tested, 9.2% active; inhibition, % at 38.7 µM; Vero cells, Shiga toxin protein synthesis inhibition reporter; in the data active = inhibition mostly above about 28%, no sharp cut-off; inactive = mostly below about 43%; note: 0% is about no effect
# RE007 growth inh – less growth of the S. pombe RE007 Vpr strain | S. pombe RE007 Vpr strain, BacTiter-Glo ATP luminescence, 24 h | Potency, µM (doses to about 92.2 µM), inactives show at the highest dose activity change, negative = less growth, most hits filed as inhibitors | 360,000 tested, 0.21% active; active = well fitted falling curve with a large enough effect; inconclusive = small, poorly fitted or top-dose-only effect; inactive = no such curve, though single readings can be large or run the other way; note: potency is the fitted concentration of half-maximal effect; % is set by controls: 0 for no effect and ±100 for the full control effect; nearly all actives have a fitted effect of over 50% in size
#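 Fission yeast RE007 carrying one integrated HIV-1 vpr copy, seeded at OD 0.01 in PMG+AL medium with 23 nL pinned compound. Grown 24 h at 30 degrees; viability read by BacTiter-Glo luminescence after 5 min.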
# FBPA Giardia inh – blocks Giardia fructose-bisphosphate aldolase activity. Potency, µM (doses to about 59.6 µM), inactives show at the highest dose activity, negative = inhibition, usual class: inhibitors. A8B2U2. purified Giardia FBPA. AID 2451. 290,000 tested, 0.71% active; note: potency is the fitted concentration of half-maximal effect; % is set by controls: 0 for no effect and ±100 for the full control effect; nearly all actives have a fitted effect of over 55% in size
# Target sequence (A8B2U2 whole entry, looked up): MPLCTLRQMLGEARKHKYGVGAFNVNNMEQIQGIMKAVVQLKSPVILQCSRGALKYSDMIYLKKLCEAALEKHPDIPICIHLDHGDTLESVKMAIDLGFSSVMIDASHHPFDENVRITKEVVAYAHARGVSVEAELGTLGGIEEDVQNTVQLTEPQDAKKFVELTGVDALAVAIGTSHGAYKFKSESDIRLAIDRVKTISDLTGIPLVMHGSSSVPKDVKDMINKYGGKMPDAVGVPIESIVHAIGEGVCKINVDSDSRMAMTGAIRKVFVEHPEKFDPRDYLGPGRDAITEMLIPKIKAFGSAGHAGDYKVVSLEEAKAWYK
#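 40 nM FBPA preincubated 10 min at RT with compound (up to 57.5 uM final), then substrate plus GAPDH/TPI/NAD/arsenate coupling and diaphorase/resazurin added. Fluorescence read after 20 min at RT, 525/598 nm.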
# LmPK inhibitor – inhibitors of Leishmania mexicana pyruvate kinase. Q27686. purified LmPK, Kinase-Glo ATP luminescence, 1 h. Potency, µM (top dose mostly 57.5 µM), for inactives: top-dose activity change, negative = inhibition, most hits filed as inhibitors. 290,000 tested, 0.37% active. AID 1721; note: potency is the fitted concentration of half-maximal effect; % is set by controls: 0 for no effect and ±100 for the full control effect
#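 Screened at intermediate enzyme activity to detect both inhibitors and activators: LmPK at 0.1 nM, with a 0.5 nM enzyme column as activation reference. PEP 0.5 mM, ADP 0.1 mM; ATP detected by luminescence after 1 h.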
# CHX counter – counter-screen for Shiga toxin inhibitors: cycloheximide protein synthesis inhibition | cell reporter, cycloheximide protein synthesis inhibition counterscreen | max response, % | 300,000 tested, 12% active | AID 2314; in the data active = max response mostly above about 13%, no sharp cut-off; inactive = mostly below about 14%; note: read at 38.3 µM for the half of the compounds with a filed dose; 0% is about no effect
# TbPYK inhibitor – T. brucei pyruvate kinase inhibition | Q57TT1 | TbPYK enzyme, Kinase-Glo Plus ATP luminescence, 45 min | Potency, µM (titrated, usually from 76.8 µM), for the others: top-dose activity, negative = inhibition, most hits filed as inhibitors | 410,000 tested, 0.12% active; note: potency is the fitted concentration of half-maximal effect; % is set by controls: 0 for no effect and ±100 for the full control effect; nearly all actives have a fitted effect of over 50% in size
#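 Luminescent Kinase-Glo Plus end-point after 45 min room-temperature reaction of T. brucei pyruvate kinase started with 130 uM ADP (final). Buffer TEA 50 mM pH 7.2 with KCl, MgCl2, BSA, Tween-20; titration-based qHTS with fitted concentration-effect curves.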
# An asterisk follows results filed as active; ? = inconclusive; . = no result given; + = active, no number; [ ] = dose if it differs, or a comment. The entries come from a sample that favours hits as a whole. Unless noted, calls come from the whole dose curve; as a rule, active = well fitted curve in the direction sought with a large enough effect; inconclusive = small, poorly fitted or top-dose-only effect, or another doubt; inactive = no such curve, though single readings can be large; an effect the other way counts as inactive or inconclusive.
SMILES,Shiga toxin inh,RE007 growth inh,FBPA Giardia inh,LmPK inhibitor,CHX counter,TbPYK inhibitor
COc1ccc(N2CSC3=C(C#N)C(c4cccs4)CC(=O)N3C2)cc1 (centres undefined),46,-15%,0.5µM*,12%,18*,-5%
CCOC(=O)Nc1nc(-c2ccc(Cl)cc2Cl)cs1,78*,-28%,7%,-4%,24*,-6%
Cc1ccc(NC(=O)Nc2ccc3c(c2)OCO3)c(Br)c1,192,-8%,-1%,2%,43*,3%
COc1ccc(CNC(=O)Cc2ccc(NC(=O)N3CCSc4ncccc43)cc2)cc1OC,.,.,.,.,.,4%[15.4 µM]
CCOC(=O)c1c(NC(=O)CSc2cn(CCNC(=O)c3ccccc3OC)c3ccccc23)sc2c1CCC2,.,.,.,.,.,-2%
O=C(Nc1nc(-c2ccccn2)cs1)C1CC(=O)N(c2ccc3c(c2)OCCO3)C1 (centres undefined),18,1%,21%,-1%,25*,-5%
Cc1ccc(CNC(=O)c2ccc3c(O)c(S(=O)(=O)c4ccccc4)c(=O)[nH]c3c2)cc1,.,.,.,.,.,-11%
CCC(Sc1nc2ncccc2o1)C(=O)Nc1ccc(OC)c(OC)c1 (centres undefined),.,.,.,.,.,1%
CC(NC(=O)COC(=O)CCc1ccc(S(=O)(=O)N2CCOCC2)cc1)C1CC2CCC1C2 (centres undefined),-15,-5%,0%,-2%,36*,-18%
NS(=O)(=O)C#Cc1ccccc1,15*,.,9%,.,26*,.
Cc1ccc(C(=O)OCc2cn3ccccc3n2)cc1,15,?,-7%,8%,15*,-8%
CN(C)/C=N/c1c(C#N)cnn1-c1ccc(F)c(Cl)c1,32,.,0%,.,15,.
CCCCNc1nc(C)nc2c1nc(C)n2CCC,.,.,4%,.,.,.
O=c1[nH]c(=S)[nH]c(O)c1N=Nc1cccc(S(=O)(=O)N2CCOCC2)c1,4,-4%,-29%,-1%,5,-9%
O=C(Nc1ccccc1)Nc1ccc2c(c1)CCC2,156*,-5%,-5%,1%,81*,-2%
Cc1cc(NC(=O)c2ccc(C)c(C)c2)no1,.,5%,-3%,4%,37*,-7%
COc1cc(/C=N/Nc2nc(=O)[nH]nc2C)cc(OC)c1O,94*,?,-16%,2%,27*,-6%
C[C@H](O)CN(C)C,.,.,.,.,.,7%
COC(=O)c1c(C)[nH]c(C(=O)/C=C/c2ccc(C)cc2)c1C,25,4%,1%,-3%,1,1%
CCC(=O)Nc1nc2ccc(NC(C)=O)cc2s1,47,-8%,5%,0%,33*,5%
Cc1cc(C(=O)CSc2nnc(-c3cccnc3)n2-c2ccccc2)c(C)n1CC1CCCO1 (centres undefined),97,0%,7%,-10%,23*,-3%
COc1ccc(NS(=O)(=O)c2cccc(C(=O)N/N=C/c3ccc4c(c3)OCCO4)c2)cc1,-6,-8%,-5%,2%,8,3%
O=C(c1cc(-c2cccc(Cl)c2)on1)N1CCCCCC1,117*,-25%,-10%,-2%,27*,-1%
O=C(c1ccncc1)N1CCC2(CCCN(c3ccccn3)C2)CC1,.,.,-5%,.,.,-8%
O=c1c2ccccc2sn1-c1ccccc1,25,8.9µM*,?,?,24*,?
SMILES,Shiga toxin inh,RE007 growth inh,FBPA Giardia inh,LmPK inhibitor,CHX counter,TbPYK inhibitor
Cc1ccc(NC(=O)c2cnc3ccccc3n2)cc1C,67*,-2%,-4%,-5%,51*,-3%
COCC(C)n1c(C)cc(C(=O)CSc2ncccn2)c1C (centres undefined),72*,7%,-1%,0%,36*,-3%
Cc1cccc(NC(=O)c2cnc3sccn3c2=O)c1,77*,-5%,-5%,-13%,56*,-13%
COc1cc(/C=C/C(=O)NC(C)C2CC3CCC2C3)cc(OC)c1OC (centres undefined),101*,-15%,-8%,8%,19*,-1%
C/C(=C\C1CCCCC1)C(NC(=O)c1cccnc1)c1ccc(-c2ccccc2)cc1 (centres undefined),.,.,-3%,.,.,.
COc1ccc(C(=O)Nc2ccc(N3CCN(C)CC3)cc2)cc1OC,48*,9%,-4%,-3%,30*,4%
